# Source: PubChem BioAssay
# Sampled rows, rich in hits. Any-hit rate of the full collection: about 7.1%.
# MCF10A rereplic: DNA re-replication induction in MCF 10a cells. MCF 10A DNA re-replication, Hoechst nuclear intensity, 48 h. Potency, µM (highest dose often 46.1 µM), most hits filed as activators. hit rate 2.9% among 350,000; also: nearly all actives have a fitted effect of over 50% in size
# ATXN2 expr inh: inhibitors of ATXN2 expression | Potency, µM (highest dose often 57 µM), most hits filed as inhibitors | hit rate 0.72% among 360,000 | HEK-293 ATXN2-luciferase reporter, luminescence, 24 h; also: nearly all actives have a fitted effect of over 55% in size
#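 ATXN2-luciferase reporter cells (luciferase flanked by upstream and downstream ATXN2 gene portions) were treated 24 h at 37 °C with compounds at up to 57 uM. SteadyGlo luminescence gave expression; GF-AFC fluorescence gave viability.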
# PINK1 modulator: changes PINK1 expression | PINK1 immunofluorescence, high-content cytometry, 24 h | Potency, µM (doses to about 76.6 µM), most hits filed as activators | hit rate 0.2% among 410,000; active = well fitted activation curve with a large enough effect; inconclusive = small, poorly fitted or top-dose-only effect; cell line not stated here; also: nearly all actives have a fitted effect of over 65% in size
#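 Fluorescence from anti-PINK1 antibody, together with nuclear and cell stains, was scanned on a laser-scanning cytometer. Before staining, stable-line cells were incubated 24 hours with compounds at 5 concentrations; primary antibody 12 h at 10 degrees C.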
# SW480 rerep: induces DNA re-replication in SW480 colon adenocarcinoma cells. Potency, µM (top dose mostly 46.1 µM), most hits filed as activators. AID 624297. hit rate 1.8% among 340,000. SW480 DNA re-replication, Hoechst DNA content imaging, 48 h; also: nearly all actives have a fitted effect of over 55% in size
#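 Quantitative HTS format with DMSO vehicle controls; 48 hr drug incubation at 37 C, then 40 min Hoechst staining and scanning imager measurement at 405 nm excitation.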
# ATXN viability: viability counter-screen for ATXN expression inhibitors; S2 cells (HEK-293 line with an ATXN2-luciferase reporter) viability, CellTiter-Fluor protease fluorescence, 24 h; Potency, µM (highest dose often 56.7 µM), most hits filed as cytotoxic; hit rate 0.49% among 400,000; also: nearly all actives have a fitted effect of over 40% in size
# IL1B secr inh: inhibitors of inflammasome signaling (IL-1 beta secretion); THP-1 LPS/ATP IL-1B secretion, AlphaLISA, 16 h; active compounds read low; activity change, % at 57.5 µM; hit rate 4.7% among 360,000; in the data active = activity change below about -50%; inconclusive = mostly about -30% to -49%
#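 Secreted IL-1B measured by AlphaLISA bead assay after 16 h compound exposure of THP-1 cells; compounds (final up to 57.5 uM) added 1 h before LPS (250 ng/mL) and ATP (1.25 mM) stimulation; lower signal means less secretion.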
# Hits are given with their value; - = inactive; ? = inconclusive; . = no result shown; [ ] = another dose, or the depositor's remark. Unless noted, calls follow the shape of the dose curve; as a rule, active = well fitted curve in the direction sought with a large enough effect; inconclusive = small, poorly fitted or top-dose-only effect, or another doubt; inactive = no such curve, though single readings can be large; an effect the other way counts as inactive or inconclusive.
SMILES,MCF10A rereplic,ATXN2 expr inh,PINK1 modulator,SW480 rerep,ATXN viability,IL1B secr inh
CCC1(c2ccc(Cl)cc2)NC(=O)N(CC(=O)NCc2ccc(F)cc2)C1=O (configuration not stated),-,-,-,-,-,-53
Cc1oc(=O)oc1COC(=O)[C@@H]1N2C(=O)[C@@H](NC(=O)[C@H](N)c3ccccc3)[C@H]2SC1(C)C,.,-,.,.,-,.
Oc1ccccc1/C=N/NC(=S)NC1CC2CCC1C2 (configuration not stated),-,-,-,-,?,-78.1
O=C(NCC(c1ccccc1)c1ccccc1)c1nn(-c2ccccc2F)nc1CO,.,.,-,.,.,.
C[C@@H]1C(c2ccccc2)=NN(c2ccccc2)[C@H]1C(=O)N1CCOC1=O,-,-,-,?,-,-
CC12COC3(P(=O)(c4ccccc4)c4ccccc4)CC1CCC23CP(=O)(c1ccccc1)c1ccccc1 (configuration not stated),-,?,-,-,?,-52.3
COc1ccc(C(=O)Nc2nc(CC(=O)NCCc3ccccc3)cs2)cc1,-,-,-,-,-,-52.3
CC(C)c1ccc(NC(=O)CCNS(=O)(=O)c2ccc3c(c2)oc(=O)n3C)cc1,.,-,-,.,-,.
CC1=Nc2cc(C(=O)NC3CCC(C)CC3)ccc2Sc2c(C)ccc(C)c21 (configuration not stated),.,-,-,.,?,.
CCC(C)Nc1ccc(NC(C)CC)cc1 (configuration not stated),2.6µM,?,-,-,.,?
Cc1ccccc1C(=O)/C(C#N)=N/Nc1c(C)n(C)n(-c2ccccc2)c1=O,-,7.08µM,-,?,?,-
CCOc1cc(CNC(=O)c2ccc3c(c2)NC(=O)C2CCCCN32)cc(OCC)c1OCC (configuration not stated),.,-,-,.,-,.
N=c1oc2ccccc2cc1-c1nc(-c2ccccc2)cs1,10.3µM,-,-,13µM,.,-
Clc1ccc2[nH]c3c(NCCCN4CCOCC4)ncnc3c2c1,?,-,-,?,-,-90
Cc1nc2c(ccc3nc(NC(=O)Cc4cccc5ccccc45)sc32)s1,?,-,-,-,?,-
CC1=CC(C)(C)Nc2ccc(OC(=O)CN3C(=O)c4ccccc4C3=O)cc21,5.8µM,28µM,-,18µM,.,-100
CC(C)(C)OC(=O)N1CCC(c2nnc(SCc3cccc(Cl)c3)o2)CC1,.,-,-,.,-,.
C[C@]12c3[nH]c4ccc(Cl)cc4c3CCN1C(=O)[C@@H](CC(=O)NCCCn1ccnc1)C[C@@H]2C(=O)N1CCCCC1,-,-,-,-,-,-
CC(=O)OCC1OC(Sc2cccc3cccnc23)C(OC(C)=O)C(OC(C)=O)C1OC(C)=O (configuration not stated),-,-,-,?,-,-97
CSc1ccc(C(=O)C2CCCN(S(=O)(=O)c3c(C)noc3C)C2)cc1 (configuration not stated),-,-,-,-,-,-52
O=C(NC1CCCCC1)N(Cc1nc2ccccc2c(=O)[nH]1)C1CCCCC1,-,-,-,-,-,-
O=C(Nc1ccccc1N1CCCCC1)C1CCN(C(=O)c2ccc(Cl)cc2)CC1,?,-,-,-,-,-72
CCc1cc(C(=O)N/N=C/c2ccc(O)cc2)c2ccccc2n1,23µM,-,-,?,-,-
Cc1cc(C)cc(NC(=O)Nc2ccc3c(c2)N(C)C(=O)CS3)c1,-,-,?,?,-,-50
Cc1c(N=C2N=C(NC(=O)c3ccc(F)cc3)c3ccccc32)c(=O)n(-c2ccccc2)n1C,-,?,40µM,-,.,-
SMILES,MCF10A rereplic,ATXN2 expr inh,PINK1 modulator,SW480 rerep,ATXN viability,IL1B secr inh
Cc1cc(O)ccc1Nc1nc2ccccc2nc1Nc1ccc(O)cc1C,18µM,-,-,?,-,-
Cc1cc(C)c(NC(=O)Cn2c(=O)n(CC(=O)NCc3ccccc3Cl)c(=O)c3sccc32)c(C)c1,.,-,-,.,-,.
Cc1ccc2c(c1)/C(=N/OS(=O)(=O)c1ccccc1)CCS2,-[0.0737 µM],-,-,-,-,-
CSc1nsc2nc(=O)c(/C=C3\C(C)=Nc4ccc(C)cc43)c(N)n12,9.2µM,-[11.3 µM],-,?,-,-
Cc1cc(N/N=C/c2cccc(Cl)c2)nc(NCc2ccccc2)n1,?,?,-,-,?,-77.2
CCOC(=O)Cc1ccc(NC(=O)n2ncc3c(C)cccc32)cc1,.,-,-,.,-,.
O=C(NCc1nc(-c2ccc(C(F)(F)F)cc2)no1)Nc1cc(Cl)cc(Cl)c1,?,?,?,?,?,-94
Cc1ccc(Nc2nc(Cl)nc(N(C)C#N)n2)cc1,?,-,-,-[9.22 µM],-,-114
O=C(CCl)NC(=O)NC12CC3CC(CC(C3)C1)C2,?,?,-,.,?,-69
Cc1nc2ccccn2c1C(=O)CSc1cccc(Cl)c1,-,-,-,-,-,-69.6
COc1cnc(-c2ccccc2)nc1OC,-,-,-,-,-,-
CCn1c(Cn2nnc(-c3ccccc3)n2)nnc1SCC(=O)Nc1ccc(C(C)=O)cc1,-,-,-,-,-,-
CC(=O)N1CCN=C1SCc1ccc(C)cc1,-,-,-,-,-,-
O=C(CCC1CCCCC1)Nc1cccnc1,-,-,-,?,-,-
COc1ccc2c(c1)C=C/C2=C\c1ccc(N(C)C)cc1,.,.,-,.,.,.
CCc1ccccc1NC(=O)c1sc2nc(C)cc(COC)c2c1N,.,.,-,.,.,.
O=C(c1nnsc1S(=O)c1ccc(Cl)cc1)N1CCOCC1 (configuration not stated),-,-[11.3 µM],-,-,.,-104
C[C@@H]1C(c2cccc(Cl)c2)=NN(c2ccccc2)[C@H]1C(=O)N1CCOC1=O,?,-,-,18µM,.,-78
CC(C)(C)c1ccc(C(=O)N2CCC(C(=O)c3ccccc3)CC2)cc1,-,-,-,-,-,-75.3
CCc1cc(=O)oc2c(C)c3c(cc12)CN(CCc1ccccc1OC)CO3,.,-,-,.,.,.
O=C(N/N=C/c1cc([N+](=O)[O-])ccc1O)C12CC3CC(CC(C3)C1)C2,7.3µM,.,-,?,?,-
